Measurements taken from the supplement of paper PMC6522484.
± gives the standard deviation of the averaged measurements.

system: DLD1; assay: cell viability (CellTiter-Glo) relative to plate median (fraction of plate median); higher = more viable cells; conditions: 10 µM; treatment time 24 h; reporter: 7TFP
Method in brief: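 Kinase inhibitor library compounds were added at a final 10 µM for 24 h to colorectal cancer cells in 384-well plates, 24 h after seeding. The cells stably expressed lentiviral TCF/Wnt firefly luciferase reporters. Firefly luciferase and CellTiterGlo luminescence came from parallel plates, and each well was normalised to its plate median (webcellHTS2, additive, untransformed), averaged over two independent replicates.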

Compound	cell viability
O=C(O)c1ccc(Nc2ncc3c(n2)-c2ccc(Cl)cc2C(c2c(F)cccc2F)=NC3)cc1	1.06 ± 0.028
O=C(c1ccc(/C=C/c2n[nH]c3ccccc23)cc1)N1CCNCC1	1.16 ± 0.021
Cc1[nH]c(/C=C2\C(=O)Nc3ccc(S(=O)(=O)N(C)c4cccc(Cl)c4)cc32)c(C)c1C(=O)N1CCN(C)CC1	1.13
Nc1cc(C(F)(F)F)c(-c2cc(N3CCOCC3)nc(N3CCOCC3)n2)cn1	0.777 ± 0.073
COC(=O)Nc1ccc(-c2nc(N3CCOCC3)c3cnn(C4CCN(Cc5cccnc5)CC4)c3n2)cc1	0.796 ± 0.069
Fc1cc(-c2cccc3ncc(-c4cnn(C5CCNCC5)c4)nc23)cc(F)c1CN1CCOCC1	0.974 ± 0.14
COCC(=O)NC/C=C/c1ccc2ncnc(Nc3ccc(Oc4ccc(C)nc4)c(C)c3)c2c1	0.964 ± 0.14
COc1cc2ncnc(Nc3cccc(Br)c3)c2cc1OC	1.15 ± 0.15
Nc1ccc(-c2ccc3ncc4ccc(=O)n(-c5cccc(C(F)(F)F)c5)c4c3c2)cn1 [Torin 2]	0.949 ± 0.031
Oc1cccc(-c2nc(N3CCOCC3)c3oc4ncccc4c3n2)c1	0.906 ± 0.036
Cc1cccc(-c2[nH]c(C(C)(C)C)nc2-c2ccc3nccnc3c2)n1	1.14 ± 0.064
Cc1ncc(-c2ccnc(Nc3ccc(S(C)(=O)=O)cc3)n2)n1C(C)C	1.25 ± 0.16
CN1CCN(c2nc(C3=C(c4c[nH]c5ccccc45)C(=O)NC3=O)c3ccccc3n2)CC1 [Sotrastaurin (AEB071)]	1.08 ± 0.092
C[C@@H](N)[C@H]1CC[C@H](C(=O)Nc2ccncc2)CC1	1.03 ± 0.05
CC(C)(C)c1cc(/C=C(\C#N)C(N)=S)cc(C(C)(C)C)c1O [Tyrphostin AG 879 (AG 879)]	0.851 ± 0.1
c1cncc(CN2CCC(n3ncc4c(N5CCOCC5)nc(-c5ccc6[nH]ccc6c5)nc43)CC2)c1	0.992 ± 0.17
CCS(=O)(=O)c1cccc(-c2cc(C(=O)NC3CCN(C)CC3)c(C)c3[nH]c4ncc(C)cc4c23)c1	1.06 ± 0.071
COC(=O)c1ccc2c(C(=Nc3ccc(N(C)C(=O)CN4CCN(C)CC4)cc3)c3ccccc3)c(O)[nH]c2c1 [BIBF1120 (Vargatef)]	1.21 ± 0.18
C#Cc1cccc(Nc2ncnc3cc(OCCOC)c(OCCO)cc23)c1 [OSI-420 (Desmethyl Erlotinib)]	0.993 ± 0.038

Compound	cell viability
Cc1csc(-c2nnc(Nc3ccc(Oc4ncccc4-c4ccnc(N)n4)cc3)c3ccccc23)c1	0.943 ± 0.042
CCc1cc(Nc2nccc(-c3c(-c4ccc(OC)c(C(=O)Nc5c(F)cccc5F)c4)nc4ccccn34)n2)c(OC)cc1N1CCC(N2CCN(S(C)(=O)=O)CC2)CC1	0.925 ± 0.059
CN1CCN(c2ccc3nc(-c4c(N)c5c(F)cccc5[nH]c4=O)[nH]c3c2)CC1 [Dovitinib (TKI-258)]	0.901 ± 0.18
c1ccc2c(-c3cnn4cc(-c5ccc(N6CCNCC6)cc5)cnc34)ccnc2c1	0.666 ± 0.25
O=C1NC(=O)/C(=C\c2ccc3nccnc3c2)S1	1 ± 0.038
COc1cc2nccc(Oc3ccc(NC(=O)NC4CC4)c(Cl)c3)c2cc1C(N)=O [E7080 (Lenvatinib)]	1.07 ± 0.085
CC(C)(C)c1cnc(CSc2cnc(NC(=O)C3CCNCC3)s2)o1	1.09 ± 0.12
CCS(=O)(=O)Nc1ccc2c(c1)/C(=C(/Nc1ccc(CN3CCCCC3)cc1)c1ccccc1)C(=O)N2 [Hesperadin]	1.08 ± 0.13
CNC(=O)c1cc(Oc2ccc(NC(=O)Nc3ccc(Cl)c(C(F)(F)F)c3)c(F)c2)ccn1 [Regorafenib (BAY 73-4506)]	1.04 ± 0.021
CCc1cc2c(cc1N1CCC(N3CCOCC3)CC1)C(C)(C)c1[nH]c3cc(C#N)ccc3c1C2=O	1.05 ± 0.071
CCC[C@H](NC(=O)/C(C#N)=C/c1cccc(Br)n1)c1ccccc1	0.421 ± 0.17
COc1cc2c(Nc3ccc(NC(=O)c4ccccc4)cc3)ncnc2cc1OCCCN1CCOCC1	0.8075 ± 0.005
O=C(NOCC(O)CO)c1cc(Br)c(F)c(F)c1Nc1ccc(I)cc1F (configuration not stated)	1.17 ± 0.12
O=C(NC1CCNCC1)c1n[nH]cc1NC(=O)c1c(Cl)cccc1Cl	1.16 ± 0.33
CC[C@H](Nc1ncnc2[nH]cnc12)c1nc2cccc(F)c2c(=O)n1-c1ccccc1	1.05 ± 0.14
C=CC(=O)Nc1ccc2ncnc(Nc3ccc(OCc4cccc(F)c4)c(Cl)c3)c2c1	1.02 ± 0.03
COc1ccc(COc2cc3oc(=O)c4cc(C(C)O)ccc4c3cc2OC)cc1 (configuration not stated) [Palomid 529]	1.08 ± 0.028
O=C(Nc1c[nH]nc1-c1nc2ccc(CN3CCOCC3)cc2[nH]1)NC1CC1	0.842 ± 0.038
